High-throughput results: PubChem, National Center for Advancing Translational Sciences (NCATS)
VP16 counter: inhibits Gal4-VP16 luciferase reporter, ROR gamma counter-screen; Potency, µM (top dose mostly 53.6 µM), inactives show at the highest dose activity, negative = inhibition, hits mostly inhibitors; actives 3.5% (n = 310,000); Drosophila S2 Gal4-VP16 UAS-luciferase, luminescence, 20 h;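 note: Gal4-VP16 expression switched on by copper sulfate through the metallothionein promoter; potency is the fitted concentration of half-maximal effect; % is set by controls: 0 for no effect and ±100 for the full control effect; nearly all actives have a fitted effect of over 50% in size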
MCF10A rereplic: induces DNA re-replication in MCF 10a normal breast cells. Potency, µM (doses to about 46.1 µM), inactives show top-dose activity, positive = re-replication, most hits filed as activators. actives 2.9% (n = 350,000). MCF 10A DNA re-replication, Hoechst nuclear intensity, 48 h. AID 624296; note: potency is the fitted concentration of half-maximal effect; % of control where 0% means no effect; nearly all actives have a fitted effect of over 50% in size
SW480 rerep: DNA re-replication induction in SW480 cells | SW480 DNA re-replication, Hoechst DNA content imaging, 48 h | Potency, µM (titrated, usually from 46.1 µM), for the others: at the top dose re-replication activation, most hits filed as activators | actives 1.8% (n = 340,000) | AID 624297; note: potency is the fitted concentration of half-maximal effect; % of control where 0% means no effect; nearly all actives have a fitted effect of over 55% in size
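First, 250 cells per well were seeded. Next, compound or vehicle (23 nL) was pinned in, plates sat 48 hr at 37 C. Finally Hoechst was added for 40 min before fluorescence scanning.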
IL1B secr inh: blocks inflammasome-driven IL-1 beta release | THP-1 LPS/ATP IL-1B secretion, AlphaLISA, 16 h; stronger effect = lower value | activity change, % at 57.5 µM | actives 4.7% (n = 360,000) | AID 743279; in the data active = activity change below about -50%; inconclusive = mostly about -30% to -49%; note: % is set by controls: 0 for no effect and ±100 for the full control effect
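Secreted IL-1B measured by AlphaLISA bead assay after 16 h compound exposure of THP-1 cells; compounds (final up to 57.5 uM) added 1 h before LPS (250 ng/mL) and ATP (1.25 mM) stimulation; lower signal means less secretion.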
RORg inh: blocks mouse ROR gamma transcriptional activity; actives 5.4% (n = 310,000); AID 2551; P51450; Drosophila S2 Gal4-RORgamma UAS-luciferase reporter, 20 h; Potency, µM (top dose mostly 53.6 µM), without a hit: top-dose activity change, negative = inhibition, most hits filed as inhibitors; note: potency is the fitted concentration of half-maximal effect; % is set by controls: 0 for no effect and ±100 for the full control effect; nearly all actives have a fitted effect of over 60% in size
Target sequence (P51450 whole entry, looked up, the tested form may be a part): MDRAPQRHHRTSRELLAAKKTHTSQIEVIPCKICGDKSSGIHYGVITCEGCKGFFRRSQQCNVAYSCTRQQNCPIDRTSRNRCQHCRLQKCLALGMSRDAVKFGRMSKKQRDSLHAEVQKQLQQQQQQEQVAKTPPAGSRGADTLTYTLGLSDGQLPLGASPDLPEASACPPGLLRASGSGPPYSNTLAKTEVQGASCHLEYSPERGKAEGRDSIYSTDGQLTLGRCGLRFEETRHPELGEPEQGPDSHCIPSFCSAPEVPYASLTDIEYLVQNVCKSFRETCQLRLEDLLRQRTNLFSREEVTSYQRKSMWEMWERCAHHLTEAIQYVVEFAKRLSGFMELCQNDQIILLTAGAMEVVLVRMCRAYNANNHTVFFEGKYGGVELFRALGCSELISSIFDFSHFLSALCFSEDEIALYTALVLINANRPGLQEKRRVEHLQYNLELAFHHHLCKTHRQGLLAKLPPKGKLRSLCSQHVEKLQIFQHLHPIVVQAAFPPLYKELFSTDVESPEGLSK
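Compounds are pin-transferred onto Drosophila Schneider cells expressing a copper-inducible Gal4–ROR gamma transactivation domain fusion. After 1 hr, copper sulfate is added to 700 uM final; luciferase is read 20 hr later.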
* = called active by the depositor; i = inactive; ? = inconclusive; / = not tested or not shown; [ ] = another dose, or the depositor's remark. Only some compounds are listed: those with a hit (about 11% of all), similar ones and a draw of the others. Unless noted, calls come from the whole dose curve; as a rule, active = well fitted curve in the direction sought with a large enough effect; inconclusive = small, poorly fitted or top-dose-only effect, or another doubt; inactive = no such curve, though single readings can be large; an effect the other way counts as inactive or inconclusive.

SMILES	VP16 counter	MCF10A rereplic	SW480 rerep	IL1B secr inh	RORg inh
O=C(CSCc1nc2ccccc2[nH]1)N1CCN(c2cccc(Cl)c2)CC1	?	1%	?	?	11µM*
Cn1c(SCC(=O)N2c3ccccc3Sc3ccc(Cl)cc32)nnc1-c1ccco1	-13%	?	1%	-13	37%
CCOC(=O)Cc1cc(=O)n2[nH]c(C)c(-c3ccccc3)c2n1	?	?	3%	8	13µM*
Nc1ccc(F)cc1F	-24%	/	/	/	-3%
N#Cc1c(-c2ccc(Cl)cc2)ccnc1N1CCOCC1	0%	3%	-5%	-57*	16%
Nc1c2c(nc3ccccc13)N(C1CCCCC1)CC2	-1%	13µM*	?	/	-46%
O=C(O)CC(CC(=O)N1CCN(C(=O)c2ccco2)CC1)c1ccccc1 (stereo not given)	-6%	1%	?	33	-4%
Cn1cc(C(=O)NS(=O)(=O)Nc2ccc(Br)cn2)c2ccccc21	-8%	-2%	-34%	-13	-1%
Cc1ccc(C(C(=O)NC2CCCC2)N(Cc2ccc3c(c2)OCO3)C(=O)c2snc(C(N)=O)c2N)cc1 (stereo not given)	-24%	?	19%	-21	-1%
Cc1cccc(C)c1NC(=S)N/N=C/c1ccc(OCCC(C)C)cc1	2.8µM*	13%	18%	?	1.6µM*
O=Cc1ccsc1B(O)O	2%	/	/	/	-9%
Cc1cc(C)cc(NC(=O)Cn2c(=O)oc3cc(S(=O)(=O)N4CCC(C)CC4)ccc32)c1	?	16µM*	?	1	-7%
O=C1Cc2cc(S(=O)(=O)Nc3ccc(N4CCOCC4)cc3)ccc2N1	/	10%	1%	-8	/
COc1ccc(/C=C/C(=O)NC(=S)N2CCN(c3ccccc3OC)CC2)cc1	-1%	13%	10%	15	2%
CCCOc1ccc(/C=C/C(=O)Nc2ccc([N+](=O)[O-])cc2)cc1	2%	15µM*	3%	-87*	?
COc1ccc(OCCn2cc(C=O)c3ccccc32)cc1	-23%	?	-7%	-10	?
CCc1ccc(N(C(=O)c2snc(C(N)=O)c2N)C(C(=O)NCC2CCCO2)c2cccs2)cc1 (stereo not given)	-6%	18µM*	?	14	38%
Cc1nonc1NC(=O)CSc1nc(C23CC4CC(CC(C4)C2)C3)nc2ccccc12	0%	10µM*	?	-90*	7%
Cc1ccccc1C(=O)c1c[nH]c(C(=O)NCc2ccco2)c1	10%	10%	-1%	-52*	37%
COc1cccc(NC(=O)CSc2nc3n[nH]c(C)c3c(=N)n2-c2cccc(OC)c2)c1	-1%	13%	3%	-51*	33%
Oc1ccc(/C=N/n2c(-c3ccccc3)n[nH]c2=S)cc1	-9%	-1%	-3%	8	?
CCCCc1c(-c2ccccc2OC)ncn1CCc1ccccc1	/	/	/	0	/
Cc1ccccc1Nc1oc(-c2ccccc2)nc1-c1ccccc1	-8%	/	/	/	14%
COn1c(-c2ccccc2)nc2c1CCc1c-2no[n+]1[O-]	-2%	0%	-7%	-63*	-18%
CC1=NOC(=O)/C1=C/c1ccc2c(c1)OCO2	-12%	0%	1%	-13	1%
SMILES	VP16 counter	MCF10A rereplic	SW480 rerep	IL1B secr inh	RORg inh
Nc1ccc2nc(-c3ccc(N)c(Cl)c3)[nH]c2c1	?	22%	2%[9.22 µM]	?	-38%
OC(COC(c1ccc(Cl)cc1)c1ccc(Cl)cc1)CN1CCN(c2ccccn2)CC1 (stereo not given)	-3%	?	?	-84*	9%
O=C(NCCCN1CCOCC1)c1ccc(NS(=O)(=O)c2ccccc2)cc1	0%	-11%	-4%	i	4%
O=C(NCCCN1CCOCC1)c1ccc(/C=C2\Oc3ccccc3N(Cc3ccccc3F)C2=O)cc1	?	5.2µM*	?	3	?
C[C@H](CO)N1C[C@H](C)[C@@H](CN(C)S(C)(=O)=O)Oc2c(NC(=O)Cc3ccccc3)cccc2C1=O	/	-4%	0.12µM*	-12	/
COc1ccc(C(=O)/C=C/c2ccc(F)cc2)c(OC(=O)c2ccc([N+](=O)[O-])cc2)c1	-5%[0.365 µM]	?	?	-94*	?
Cc1cnc(NC(=O)CC(C)c2ccccc2)s1 (stereo not given)	-13%	10µM*	5.8µM*	36	?
CC(C)c1ccc(NC(=O)[C@H](Cc2c[nH]c3ccccc23)NC(=O)[C@@H]2Cc3ccccc3CN2)cc1	2%	21µM*	?	-22	8%
COc1cccc(O)c1CN1CCC(Oc2ccc(C(=O)NCc3ccccn3)cc2)CC1	-11%	2%	-16%	0	-22%
COc1cc(N=c2c([N+](=O)[O-])nn(-c3ccc4c(c3)OCCO4)n2O)cc(OC)c1	-18%	21µM*	?	-22	15%
NCCCNc1ccc([N+](=O)[O-])cc1C(F)(F)F	-5%	-39%	-1%	-51*	0%
C=CCn1c(=N)n(CC(=O)c2ccc(Cl)cc2)c2ccccc21	9%	?	20%	-90*	?
CC(=O)c1cccc(CN2CCCC(C(=O)Nc3ccc(-c4ccco4)cc3)C2)c1 (stereo not given)	1%	?	8.2µM*	-18	2%
CCN(CC(=O)Nc1ccc(NC(C)=O)cc1)C(=O)C1CCCC1	/	4%	-4%	5	/
COC(=O)c1sc(-c2ccc(Cl)cc2)cc1NC(=O)CSCC(=O)O	-7%	-6%	-2%	0	27%
Cc1cc(C)cc(N2Cc3ccccc3C2)c1	9%	-3%	-9%	20	43%
COc1ccc(C2Nc3ccccc3C(=O)N2Cc2ccco2)cc1COc1ccc(NC(C)=O)cc1 (stereo not given)	-2%[0.365 µM]	?	0%	-7	37%
O=C1C2=CC[C@H]3C(=O)N(Cc4ccc5c(c4)OCO5)C(=O)[C@@H]3[C@@H]2[C@H](O)[C@@H]2O[C@H]12	?	/	/	/	4.5µM*
